Measured values reported in PubChem BioAssay (EPA / NIEHS).
Activity calls are given as the source filed them. How the source made its calls: active means hit-call score of the fitted dose curve at least 0.9, where 1 is the maximum; inactive means score below 0.9.

Assays:
Settings in all cases: mRNA level, 48 h; actives raise or lower the signal
[1] = read-out: Cytochrome P450 7A1 (Homo sapiens) (UniProt P22680); assay: LTEA_HepaRG_CYP7A1: Life Technologies and Expression Analysis (LTEA) Assay for Cytochrome P450 7A1 (CYP7A1) using HepaRG (AID 2283496)
In short: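 Gene expression endpoint in human HepaRG liver cells treated for 48 h with test chemicals (up to 100 uM, 0.5% DMSO). Values come from bidirectional concentration-response fitting versus DMSO.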

[2] = read-out: Glutathione S-Transferase (GSTA2), GSTA2 (gene 2939); assay: LTEA_HepaRG_GSTA2: Life Technologies and Expression Analysis (LTEA) Assay for Glutathione S-Transferase (GSTA2) using HepaRG (AID 2283497)
In short: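 HepaRG, 48 h dosing, 8-pt half-log CRC from 100 uM, 0.5% DMSO vehicle, n=2; RNA → Fluidigm TaqMan qRT-PCR; GSTA2 vs ACTB/GAPDH/POLR2A; gain/loss fit vs DMSO.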

[3] = read-out: Glutamate-cysteine ligase catalytic (GCLC), GCLC (gene 2729); assay: LTEA_HepaRG_GCLC: Life Technologies and Expression Analysis (LTEA) Assay for Glutamate-cysteine ligase catalytic (GCLC) using HepaRG (AID 2283498)
In short: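 Read-out is GCLC transcript level by Fluidigm-based TaqMan qRT-PCR, normalized to three housekeeping genes and fitted in both directions relative to 0.5% DMSO. Human HepaRG cells received chemicals for 48 h, up to 100 uM.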

[4] = read-out: growth arrest and DNA damage 45 (GADD45G), GADD45G (gene 10912); assay: LTEA_HepaRG_GADD45G: Life Technologies and Expression Analysis (LTEA) Assay for growth arrest and DNA damage 45 (GADD45G) using HepaRG (AID 2283499)
In short: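 GADD45G transcript level by qRT-PCR (housekeeping-normalized: ACTB, GAPDH, POLR2A) after 48 h chemical treatment of a single HepaRG lot in serum-free induction medium; eight-point half-log series up to 100 uM in 0.5% DMSO, duplicates, up- or down-regulation scored.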

[5] = read-out: Glutamate-cysteine ligase regulatory (GCLM), GCLM (gene 2730); assay: LTEA_HepaRG_GCLM: Life Technologies and Expression Analysis (LTEA) Assay for Glutamate-cysteine ligase regulatory (GCLM) using HepaRG (AID 2283500)
In short: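 Human liver HepaRG cultures receive test chemicals for 48 hours at up to 100 uM in 0.5% DMSO. GCLM expression is measured by qRT-PCR and analysed for increases or decreases against vehicle.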

[6] = read-out: Glutathione S-transferase M3 (GSTM3), GSTM3 (gene 2947); assay: LTEA_HepaRG_GSTM3: Life Technologies and Expression Analysis (LTEA) Assay for Glutathione S-transferase M3 (GSTM3) using HepaRG (AID 2283501)
In short: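 GSTM3 transcript levels came from Fluidigm TaqMan qRT-PCR normalized to three housekeeping genes, fitted in both directions against DMSO. HepaRG cultures received chemicals for 48 h in serum-free induction medium (0.5% DMSO), 8 half-log concentrations up to 100 uM, duplicate.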

[7] = read-out: Heat shock 70 kDa protein 1 (HSPA1A), gene 3303; assay: LTEA_HepaRG_HSPA1A: Life Technologies and Expression Analysis (LTEA) Assay for Heat shock 70 kDa protein 1 (HSPA1A) using HepaRG (AID 2283502)
In short: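 HSPA1A induction in human HepaRG liver cells is measured after 48 h of chemical treatment (100 uM maximum, 0.5% DMSO vehicle). Expression comes from qRT-PCR normalized to endogenous controls.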

[8] = read-out: Hypoxia-inducible factor 1-alpha (Homo sapiens) (UniProt Q16665); assay: LTEA_HepaRG_HIF1A: Life Technologies and Expression Analysis (LTEA) Assay for Hypoxia-inducible factor 1 (HIF1A) Trancription factor using HepaRG (AID 2283503)
In short: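 HepaRG, 48 h exposure, 8-pt half-log series from 100 uM, 0.5% DMSO vehicle, duplicates. Readout: HIF1A transcript by qRT-PCR (Fluidigm array), housekeeping-normalised. Bidirectional curve fit vs DMSO baseline.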

[9] = read-out: 3-Hydroxy-3-Methylglutaryl-CoA Synthase 2 (HMGCS2), HMGCS2 (gene 3158); assay: LTEA_HepaRG_HMGCS2: Life Technologies and Expression Analysis (LTEA) Assay for 3-Hydroxy-3-Methylglutaryl-CoA Synthase 2 (HMGCS2) using HepaRG (AID 2283504)
In short: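 Readout is HMGCS2 transcript by qRT-PCR, housekeeping-normalised (ACTB/GAPDH/POLR2A) and fitted bidirectionally against 0.5% DMSO. Differentiated HepaRG cells received chemicals 48 h, duplicate wells, eight half-log concentrations topping at 100 uM.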

[10] = read-out: HGF (gene 3082); assay: LTEA_HepaRG_HGF: Life Technologies and Expression Analysis (LTEA) Assay for Hepatocyte Growth Facto (HGF) using HepaRG (AID 2283505)
In short: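 HGF transcript was quantified by TaqMan qRT-PCR against three housekeeping genes after 48 h treatment of HepaRG cells. Exposure ran in duplicate over eight half-log steps topping at 100 uM in 0.5% DMSO vehicle.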

[11] = read-out: Insulin Like Growth Factor 1 (IGF1), IGF1 (gene 3479); assay: LTEA_HepaRG_IGF1: Life Technologies and Expression Analysis (LTEA) Assay for Insulin Like Growth Factor 1 (IGF1) using HepaRG (AID 2283506)
In short: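 Using human HepaRG liver cells, IGF1 transcript induction or suppression is measured 48 h after dosing across eight concentrations capped at 100 uM. Values derive from bidirectional concentration-response fitting with DMSO as baseline.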

[12] = read-out: Intercellular Adhesion Molecule 1 (ICAM1), ICAM1 (gene 3383); assay: LTEA_HepaRG_ICAM1: Life Technologies and Expression Analysis (LTEA) Assay for Intercellular Adhesion Molecule 1 (ICAM1) using HepaRG (AID 2283507)
In short: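 ICAM1 transcript levels measured by qRT-PCR, normalized to three housekeeping genes (ACTB, GAPDH, POLR2A), after 48 h chemical exposure of HepaRG cells. Duplicate eight-point half-log series from 100 uM in 0.5% DMSO; gain or loss fitted against vehicle.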

[13] = read-out: Insulin-like growth factor-binding protein 1 (IGFBP1), IGFBP1 (gene 3484); assay: LTEA_HepaRG_IGFBP1: Life Technologies and Expression Analysis (LTEA) Assay for Insulin-like growth factor-binding protein 1 (IGFBP1) using HepaRG (AID 2283508)
In short: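 Read-out is qRT-PCR transcript level normalized to three housekeeping genes, fitted in both directions against 0.5% DMSO. Differentiated HepaRG cells received eight half-log concentrations (top 100 uM) in duplicate for 48 h in serum-free induction medium.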

[14] = read-out: Interleukin 6 Receptor (IL6R), IL6R (gene 3570); assay: LTEA_HepaRG_IL6R: Life Technologies and Expression Analysis (LTEA) Assay for Interleukin 6 Receptor (IL6R) using HepaRG (AID 2283510);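 on AC50: differentiated human HepaRG liver cells in serum-free induction medium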
In short: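 Concentration-response in human liver HepaRG cells: eight concentrations from 100 uM downward by half-logs, 48 h exposure, 0.5% DMSO vehicle. IL6R mRNA change measured by qRT-PCR and fitted in both directions relative to vehicle.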

[15] = read-out: Potassium channel subfamily K member 1 (KCNK1), KCNK1 (gene 3775); assay: LTEA_HepaRG_KCNK1: Life Technologies and Expression Analysis (LTEA) Assay for Potassium channel subfamily K member 1 (KCNK1) using HepaRG (AID 2283511)
In short: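 Gain or loss of KCNK1 mRNA is the read-out, quantified by qRT-PCR against three housekeeping genes after 48 h chemical treatment of human HepaRG liver cells. Concentrations ran from 100 uM downward in half-log steps, vehicle 0.5% DMSO.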

[16] = read-out: Keratin 19 (KRT19), KRT19 (gene 3880); assay: LTEA_HepaRG_KRT19: Life Technologies and Expression Analysis (LTEA) Assay for Keratin 19 (KRT19) using HepaRG (AID 2283512)
In short: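 KRT19 transcript measured by TaqMan qRT-PCR, referenced to three housekeeping genes, after HepaRG cells received test chemicals for 48 h. Eight half-log concentrations, top 100 uM, 0.5% DMSO vehicle; increases and decreases both fitted.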

[17] = read-out: Lipase C (LIPC), LIPC (gene 3990); assay: LTEA_HepaRG_LIPC: Life Technologies and Expression Analysis (LTEA) Assay for Lipase C (LIPC) using HepaRG (AID 2283514)
In short: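 Read-out is LIPC transcript level by TaqMan qRT-PCR, normalized to three housekeeping genes, after 48 h chemical treatment of human HepaRG liver cells. Curves span eight concentrations topping at 100 uM; activity in either direction scored relative to 0.5% DMSO.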

[18] = read-out: Lipoprotein lipase (LPL), LPL (gene 4023); assay: LTEA_HepaRG_LPL: Life Technologies and Expression Analysis (LTEA) Assay for Lipoprotein lipase (LPL) using HepaRG (AID 2283515)
In short: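 Read-out is LPL transcript level by qRT-PCR, normalized to three housekeeping genes and fitted bidirectionally against the DMSO control. Human HepaRG cells received chemicals for 48 h at up to 100 uM.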

[19] = read-out: MicroRNA 122 (MIR122), gene 406906; assay: LTEA_HepaRG_MIR122: Life Technologies and Expression Analysis (LTEA) Assay for MicroRNA 122 (MIR122) using HepaRG (AID 2283516); further: the transcript read is the microRNA miR-122
In short: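 HepaRG, 48 h exposure, 8-pt half-log from 100 uM, 0.5% DMSO; TaqMan qRT-PCR; bidirectional fit vs DMSO.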

[20] = read-out: Interleukin 6 (IL6), IL6 (gene 3569); assay: LTEA_HepaRG_IL6: Life Technologies and Expression Analysis (LTEA) Assay for Interleukin 6 (IL6) using HepaRG (AID 2283509)
In short: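 HepaRG, ~100,000 cells/well, 48 h pre-culture; serum-free induction medium; cmpd 8-pt half-log from 100 uM, 0.5% DMSO, duplicate, 48 h. Lysis in RLT, TaqMan qRT-PCR; gain or loss vs DMSO.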

Measured: AC50

Sequence of Hypoxia-inducible factor 1-alpha (Homo sapiens) (Q16665 whole entry, looked up): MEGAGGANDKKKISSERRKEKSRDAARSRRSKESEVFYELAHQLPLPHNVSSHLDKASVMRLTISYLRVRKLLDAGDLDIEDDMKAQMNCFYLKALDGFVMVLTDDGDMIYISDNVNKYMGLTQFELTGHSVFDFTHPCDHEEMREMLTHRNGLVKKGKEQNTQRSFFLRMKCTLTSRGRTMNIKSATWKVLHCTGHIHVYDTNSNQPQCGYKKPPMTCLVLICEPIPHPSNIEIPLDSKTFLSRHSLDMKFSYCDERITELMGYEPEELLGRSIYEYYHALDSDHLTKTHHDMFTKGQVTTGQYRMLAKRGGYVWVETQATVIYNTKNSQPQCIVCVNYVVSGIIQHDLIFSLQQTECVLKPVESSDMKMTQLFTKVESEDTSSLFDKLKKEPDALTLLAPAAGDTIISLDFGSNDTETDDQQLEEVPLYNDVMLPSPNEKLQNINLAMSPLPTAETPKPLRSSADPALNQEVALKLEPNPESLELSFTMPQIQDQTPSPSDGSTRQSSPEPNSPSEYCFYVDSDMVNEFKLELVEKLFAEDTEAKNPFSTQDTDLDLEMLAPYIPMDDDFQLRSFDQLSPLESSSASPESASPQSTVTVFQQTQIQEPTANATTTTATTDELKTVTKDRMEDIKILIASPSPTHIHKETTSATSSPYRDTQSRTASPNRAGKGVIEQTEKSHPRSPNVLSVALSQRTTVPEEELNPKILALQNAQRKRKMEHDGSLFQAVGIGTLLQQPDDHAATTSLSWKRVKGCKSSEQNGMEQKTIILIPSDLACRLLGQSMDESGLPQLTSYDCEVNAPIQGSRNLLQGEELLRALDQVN

Cc1[nH]nc2c1N=C(c1ccccc1Cl)c1cc([N+](=O)[O-])ccc1N2
inactive: [5] | [7] | [8] | [12] | [14]
active: [1] 27 µM | [2] 17.2 µM | [3] 2.83 µM | [4] 0.557 µM | [6] 50 µM | [9] 28.8 µM | [10] 2.84 µM | [11] 1.88 µM | [13] 79.6 µM | [15] 3.09 µM | [16] 1.24 µM | [17] 11.2 µM | [18] 13 µM | [19] 7.26 µM

CCCCCCCCCCCCOS(=O)(=O)O
active: [7] 50 µM | [9] 86.6 µM | [13] 79.1 µM | [14] 93.1 µM | [16] 79.9 µM | [17] 80.4 µM | [19] 86.2 µM
not listed: [1] | [2] | [11]
inactive: all other assays above

CCC(C)c1ccccc1O (stereo unspecified)
not listed: [8]
inactive: all other assays above

CCCCC=O
inactive: all assays above

O=C1NS(=O)(=O)c2ccccc21
inactive: all assays above

CS(=O)(=O)c1ccc([C@@H](CC2CCCC2)C(=O)Nc2cnccn2)cc1Cl
active: [2] 73.7 µM | [5] 50 µM | [9] 74.3 µM | [11] 32.8 µM | [12] 73.7 µM | [13] 75.2 µM | [17] 86.9 µM | [19] 80.8 µM
not listed: [1] | [10]
inactive: all other assays above

OCC(CO)(CBr)CBr
inactive: all assays above

O=C(CCCN1CCC(O)(c2ccc(Cl)cc2)CC1)c1ccc(F)cc1
active: [1] 82 µM | [2] 78 µM | [3] 77.1 µM | [4] 50 µM | [5] 71.9 µM | [7] 74.3 µM | [9] 84.4 µM | [11] 78.5 µM | [12] 75 µM | [13] 71.1 µM | [20] 80.9 µM | [14] 50 µM | [15] 84.4 µM | [16] 36.7 µM | [17] 84.9 µM | [18] 34.4 µM
inactive: [6] | [19]
